Measurements from PubChem BioAssay (Tox21).
Records with an inconclusive call do not appear. Entries that show only a call come without a potency. Active and inactive are the calls of the source. Unless noted, calls follow the shape of the dose curve; as a rule, active = well fitted curve in the direction sought with a large enough effect in the repeat runs; inconclusive = weak or mixed curves; inactive = no such curve, though single readings can be large; an effect the other way counts as inactive or inconclusive.

Experiments:
[1] = qHTS assay to identify small molecule antagonists of the estrogen receptor alpha (ER-alpha) signaling pathway using the BG1 cell line in the presence of 0.1 nM 17-beta-estradiol - cell viability counter screen (AID 1259241); also: nearly all actives have a fitted effect of over 40% in size
Method in brief: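 Cells were plated and left 24 hr, compounds in DMSO were pinned in, 17beta-estradiol was added to 0.1 nM final, and after 22 hr CellTiter-Fluor reagent was added for 30 min before fluorescence was read.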

[2] = qHTS assay to identify small molecule antagonists of the androgen receptor (AR) signaling pathway using the MDA cell line in the presence of 0.5 nM R1881 - cell viability counter screen (AID 1259242); also: nearly all actives have a fitted effect of over 45% in size
Method in brief: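 Counter screen for cytotoxicity run in the same wells as the AR antagonist reporter screen: MDA-kb2 cells were treated 16 hr with test compounds and 0.5 nM R1881, then live-cell protease activity was measured by fluorescence.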

[3] = qHTS assay to identify small molecule HDAC inhibitors (AID 1259364); also: top concentration of the series differs between compounds; nearly all actives have a fitted effect of over 45% in size
Method in brief: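 Luminescence from a cell-permeant luminogenic class I/II HDAC substrate reports endogenous deacetylase activity in intact HCT-116 cells treated with compounds for 2 h.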

[4] = qHTS assay to identify small molecule HDAC inhibitors - cell viability counter screen (AID 1259365); also: series mostly up to about 92 µM; nearly all actives have a fitted effect of over 50% in size
Method in brief: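 Counter screen in wild-type HCT-116 cells: compounds dissolved in DMSO are pin-transferred onto overnight-plated cells and left 2hr at 37C. ATP-based CellTiter-Glo luminescence then measures viable cells.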

[5] = qHTS assay to identify small molecule agonists of the sonic hedgehog signaling (Shh) pathway - cell viability counter screen (AID 1259366); also: nearly all actives have a fitted effect of over 50% in size; also: potency is read from the fitted curve at half-maximal effect
Method in brief: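 Cells are plated at 2,000 per well and left 4hr at 37C, 5% CO2 before compound addition. After 23hr of treatment, CellTiter-Fluor reagent is added for 1hr at 37C and fluorescence is measured.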

[6] = qHTS assay to identify small molecule antagonists of the sonic hedgehog signaling (Shh) pathway - cell viability counter screen (AID 1259367); also: nearly all actives have a fitted effect of over 55% in size; also: potency is read from the fitted curve at half-maximal effect
Method in brief: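 Cells: 3T3 Gli1-Luc, 2,000/well, 4 hr pre-incubation. Compounds in DMSO, then conditioned medium. Incubation 24 hr, 37C, 5% CO2. CellTiter-Fluor at 23 hr, 1 hr, fluorescence.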

[7] = qHTS assay to identify small molecule agonists of the sonic hedgehog signaling (Shh) pathway (AID 1259368; calls by dose curve;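 also: NIH/3T3-derived 3T3Gli1-Luc cells carrying a stable Gli1-driven firefly luciferase reporter; series mostly up to about 92 µM; nearly all actives have a fitted effect of over 15% in size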)
Method in brief: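 3T3Gli1-Luc (NIH/3T3 clone, stable Gli1-Luc); 4 hr pre-incubation, then cpd in DMSO 24 hr, 37 C/5% CO2; luciferase reagent 30 min RT; luminescence.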

[8] = qHTS assay to identify small molecule agonists of the androgen receptor (AR) signaling pathway in the presence of an antagonist - cell viability counter screen (AID 1259379);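 also: MDA-kb2 human breast cancer cells carrying an MMTV luciferase reporter; series mostly up to about 92 µM; nearly all actives have a fitted effect of over 25% in size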
Method in brief: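 Cells: MDA-kb2 (MMTV-luc, AR and GR elements), 3,000/well, 5 hr settle. Added: nilutamide 3.0uM final, then compounds (15 conc.). Incubation: 16 hr, 37C, no CO2. Read-out: CellTiter-Fluor, 1 hr, fluorescence.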

[9] = target: Androgen receptor (Homo sapiens) (UniProt P10275); assay: qHTS assay to identify small molecule agonists of the androgen receptor (AR) signaling pathway in the presence of an antagonist (AID 1259381; calls by dose curve; also: nearly all actives have a fitted effect of over 15% in size)
Chain of Androgen receptor (Homo sapiens) (P10275 whole entry, looked up): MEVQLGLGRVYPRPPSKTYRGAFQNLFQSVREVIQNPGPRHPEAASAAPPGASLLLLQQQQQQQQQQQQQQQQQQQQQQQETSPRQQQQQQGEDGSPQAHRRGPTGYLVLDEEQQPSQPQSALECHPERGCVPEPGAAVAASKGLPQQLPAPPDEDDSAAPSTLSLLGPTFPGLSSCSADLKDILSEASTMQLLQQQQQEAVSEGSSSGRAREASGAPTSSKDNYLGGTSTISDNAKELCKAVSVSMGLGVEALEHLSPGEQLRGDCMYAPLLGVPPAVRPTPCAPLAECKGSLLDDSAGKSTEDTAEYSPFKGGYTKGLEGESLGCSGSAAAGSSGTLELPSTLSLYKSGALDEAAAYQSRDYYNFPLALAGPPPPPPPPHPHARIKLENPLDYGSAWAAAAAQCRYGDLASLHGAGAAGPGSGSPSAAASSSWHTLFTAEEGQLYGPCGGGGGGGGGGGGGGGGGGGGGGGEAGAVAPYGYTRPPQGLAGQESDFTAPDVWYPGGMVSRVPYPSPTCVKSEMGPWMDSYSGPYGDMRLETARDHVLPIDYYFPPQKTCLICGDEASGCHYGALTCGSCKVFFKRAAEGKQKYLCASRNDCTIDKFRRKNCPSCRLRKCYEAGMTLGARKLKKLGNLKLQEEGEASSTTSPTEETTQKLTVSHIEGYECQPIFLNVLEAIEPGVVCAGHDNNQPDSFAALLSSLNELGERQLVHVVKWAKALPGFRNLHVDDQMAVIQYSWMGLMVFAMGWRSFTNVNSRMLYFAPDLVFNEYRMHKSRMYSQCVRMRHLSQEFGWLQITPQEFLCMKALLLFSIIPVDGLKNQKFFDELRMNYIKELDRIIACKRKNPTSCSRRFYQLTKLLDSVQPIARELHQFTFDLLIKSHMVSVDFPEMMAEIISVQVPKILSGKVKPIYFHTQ
Method in brief: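 MDA-kb2 cells, 3,000/well, rested 5hr at 37C/0% CO2 → nilutamide 3.0uM final or buffer → compounds, 15 conc. → 16hr at 37C → ONE-Glo, 30min RT → luminescence.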

[10] = target: Estrogen receptor (Homo sapiens) (UniProt P03372); assay: qHTS assay to identify small molecule agonists of the estrogen receptor alpha (ER-alpha) signaling pathway in the presence of an antagonist (AID 1259383; calls by dose curve; also: top concentration of the series differs between compounds; nearly all actives have a fitted effect of over 15% in size)
Chain of Estrogen receptor (Homo sapiens) (P03372 whole entry, looked up): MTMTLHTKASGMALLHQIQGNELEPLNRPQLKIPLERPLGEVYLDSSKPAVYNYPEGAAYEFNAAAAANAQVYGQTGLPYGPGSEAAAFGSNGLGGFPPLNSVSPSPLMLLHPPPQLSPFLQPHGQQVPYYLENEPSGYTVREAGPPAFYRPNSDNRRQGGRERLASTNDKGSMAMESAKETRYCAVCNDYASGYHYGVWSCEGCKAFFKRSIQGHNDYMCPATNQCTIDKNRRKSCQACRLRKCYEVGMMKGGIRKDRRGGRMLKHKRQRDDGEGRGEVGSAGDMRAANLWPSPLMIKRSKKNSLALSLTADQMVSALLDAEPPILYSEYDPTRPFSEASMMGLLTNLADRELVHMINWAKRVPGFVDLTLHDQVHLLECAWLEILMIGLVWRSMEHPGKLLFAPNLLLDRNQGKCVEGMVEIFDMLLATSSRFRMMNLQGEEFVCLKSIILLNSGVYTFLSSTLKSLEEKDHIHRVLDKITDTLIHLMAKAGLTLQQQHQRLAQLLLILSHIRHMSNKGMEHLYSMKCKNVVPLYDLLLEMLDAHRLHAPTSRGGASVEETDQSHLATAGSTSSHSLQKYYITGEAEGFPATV
Method in brief: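 VM7Luc4E2, endog. ER-alpha + 4×ERE-luc; charcoal-stripped FBS, phenol red-free, 5 d; 24hr plating; +10.0nM ICI-182,780 (final); cpds 15 conc, 22hr, 37C/5% CO2; ONE-Glo luminescence.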

[11] = qHTS assay to identify small molecule agonists or antagonists of the thyroid stimulating hormone receptor (TSHR) signaling pathway - wild type cell line counter screen (AID 1259384; calls by dose curve)
Method in brief: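 Counter screen in untransfected Hek293: compounds (15-point titration, triplicate) plus phosphodiesterase inhibitor Ro20-1724 added after 18 h plating; 30 min RT. Intracellular cAMP via competitive d2/cryptate immunoassay, 1 h incubation.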

[12] = target: Thyrotropin receptor (Homo sapiens) (UniProt P16473); assay: qHTS assay to identify small molecule antagonists of the thyroid stimulating hormone receptor (TSHR) signaling pathway (AID 1259385; calls by dose curve; also: nearly all actives have a fitted effect of over 20% in size)
Chain of Thyrotropin receptor (Homo sapiens) (P16473 whole entry, looked up): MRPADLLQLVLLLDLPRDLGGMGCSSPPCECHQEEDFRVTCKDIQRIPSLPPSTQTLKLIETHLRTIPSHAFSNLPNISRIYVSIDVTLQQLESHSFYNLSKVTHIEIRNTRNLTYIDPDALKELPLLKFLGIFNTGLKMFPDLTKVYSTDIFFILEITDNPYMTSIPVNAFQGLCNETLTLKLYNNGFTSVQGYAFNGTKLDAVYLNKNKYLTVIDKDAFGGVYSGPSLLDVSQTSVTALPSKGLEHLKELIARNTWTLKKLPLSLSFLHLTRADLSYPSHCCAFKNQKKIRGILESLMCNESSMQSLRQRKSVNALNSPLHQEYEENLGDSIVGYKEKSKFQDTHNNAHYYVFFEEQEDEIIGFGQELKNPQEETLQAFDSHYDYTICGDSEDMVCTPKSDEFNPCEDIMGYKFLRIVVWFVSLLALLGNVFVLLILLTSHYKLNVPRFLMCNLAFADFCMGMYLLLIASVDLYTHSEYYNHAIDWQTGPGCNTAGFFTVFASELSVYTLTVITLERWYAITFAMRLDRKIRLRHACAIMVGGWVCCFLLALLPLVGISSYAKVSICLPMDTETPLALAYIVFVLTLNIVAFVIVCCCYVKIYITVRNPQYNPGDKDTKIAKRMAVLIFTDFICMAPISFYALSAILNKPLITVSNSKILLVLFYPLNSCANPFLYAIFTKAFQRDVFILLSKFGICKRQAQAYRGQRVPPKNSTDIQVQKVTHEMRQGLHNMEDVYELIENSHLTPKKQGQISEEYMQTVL
Method in brief: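 Antagonist mode: compound-treated TSHR-expressing HEK293 cells were stimulated with 1.5 ng/mL TSH (final) in presence of Ro20-1724 for 30 min at RT. HTRF cAMP detection after 1 h; each compound tested at 15 concentrations, triplicate.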

[13] = qHTS assay to identify small molecule phospholipidosis (PLD) inducers (AID 1259344; active = well fitted curve in the direction sought with a large enough effect; an effect the other way counts as inactive or inconclusive)
Method in brief: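 Phospholipidosis is scored by imaging LipidTOX-stained pits in HepG2 cells exposed to compound for 24 h at 37 C; pit counts and integrated intensities per well and per cell serve as outputs.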

[14] = qHTS assay to identify small molecule antagonists of the estrogen receptor beta (ER-beta) signaling pathway - cell viability counter screen (AID 1259382);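 also: HEK293T cells carrying ER-beta-UAS-bla reporter stimulated with estradiol; series mostly up to about 92 µM; nearly all actives have a fitted effect of over 55% in size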
Method in brief: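 Cells: ER-beta-UAS-bla HEK293T, 2,000/well, 2% CS-FBS, 6 hr settle. Cpd + E2 (1nM final), 16 hr, 37C/5% CO2. Bla FRET substrate 2 hr RT, then CellTiter-Glo 30 min RT, luminescence.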

[15] = target: Estrogen receptor beta (Homo sapiens) (UniProt Q92731); assay: qHTS assay to identify small molecule agonists of the estrogen receptor beta (ER-beta) signaling pathway (AID 1259377; active = well fitted activation curve with a large enough effect in the signal ratio in the repeat runs, not every such curve was filed as active; the % refers to the signal ratio)
Chain of Estrogen receptor beta (Homo sapiens) (Q92731 whole entry, looked up, the tested form may be a part): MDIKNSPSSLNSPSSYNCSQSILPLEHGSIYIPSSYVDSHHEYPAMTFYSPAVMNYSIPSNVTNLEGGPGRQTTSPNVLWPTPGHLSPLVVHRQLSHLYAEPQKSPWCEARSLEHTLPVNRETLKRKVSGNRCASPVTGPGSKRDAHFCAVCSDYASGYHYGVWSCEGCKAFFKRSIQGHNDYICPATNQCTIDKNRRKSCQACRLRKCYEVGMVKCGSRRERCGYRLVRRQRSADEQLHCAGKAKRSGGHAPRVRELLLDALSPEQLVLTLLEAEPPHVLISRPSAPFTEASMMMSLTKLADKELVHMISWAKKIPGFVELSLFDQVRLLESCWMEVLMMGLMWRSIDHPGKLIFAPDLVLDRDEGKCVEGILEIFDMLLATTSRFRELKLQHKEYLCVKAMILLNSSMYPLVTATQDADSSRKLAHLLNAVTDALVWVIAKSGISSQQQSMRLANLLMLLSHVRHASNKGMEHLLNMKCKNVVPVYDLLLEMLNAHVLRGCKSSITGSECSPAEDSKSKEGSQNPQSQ
Method in brief: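 Agonist mode cell assay in GripTite HEK293T cells expressing an ER-beta fusion that drives beta-lactamase from an Upstream Activator Sequence; 16 hr compound exposure at 37C, then 2 h LiveBLAzer B/G FRET substrate at room temperature, fluorescence read-out.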

[16] = target: Estrogen receptor beta (Homo sapiens) (UniProt Q92731); assay: qHTS assay to identify small molecule antagonists of the estrogen receptor beta (ER-beta) signaling pathway (AID 1259378; active = well fitted inhibition curve with a large enough effect in the signal ratio in the repeat runs, not every such curve was filed as active; the % refers to the signal ratio)
Method in brief: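 Antagonist mode: compounds added to beta-lactamase reporter HEK293T ER-beta-UAS cells stimulated with E2 (1nM final), 16 hr at 37C. LiveBLAzer B/G FRET substrate, 2 hours room temperature, fluorescence read-out.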

[17] = qHTS assay to identify small molecule agonists of the estrogen receptor beta (ER-beta) signaling pathway - cell viability counter screen (AID 1259380); also: nearly all actives have a fitted effect of over 30% in size
Method in brief: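 HEK293T ER-beta-UAS-bla; 2% CS-FBS; 6 hr pre-plate, 16 hr cpd at 37C/5% CO2; LiveBLAzer read first, then CellTiter-Glo 30 min RT, luminescence.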

[18] = qHTS assay to identify small molecule antagonists of the sonic hedgehog signaling (Shh) pathway (AID 1259369; calls by dose curve; also: nearly all actives have a fitted effect of over 45% in size; also: potency is read from the fitted curve at half-maximal effect)
Method in brief: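 3T3Gli1-Luc, conditioned-medium-stimulated, 24hr cpd, 37C/5% CO2; Gli1-driven firefly Luc luminescence after 30min RT with luciferase reagent. Cells plated 4hr before cpd.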

SMILES | Potency [1] | Potency [2] | Potency [3] | Potency [4] | Potency [5] | Potency [6] | Potency [7] | Potency [8] | Potency [9] | Potency [10] | outcome [11] | Potency [12] | outcome [13] | Potency [14] | Potency [15] | Potency [16] | Potency [17] | Potency [18]
COC(=O)C(C)N(C(=O)Cc1ccccc1)c1c(C)cccc1C (stereo not drawn) | inactive | inactive | inactive | inactive | inactive | inactive | inactive | inactive | inactive | inactive | inactive | inactive | – | – | – | – | – | –
OCCCBr | inactive | inactive | inactive | inactive | inactive | inactive | – | inactive | – | inactive | inactive | inactive | inactive | inactive | – | – | – | –
CCC(COC(=O)c1cc(OC)c(OC)c(OC)c1)(c1ccccc1)N(C)C (stereo not drawn) | inactive | inactive | inactive | inactive | inactive | inactive | inactive | inactive | – | – | – | – | inactive | inactive | inactive | inactive | inactive | –
Clc1cccc(SC2CCNCC2)n1 | inactive | inactive | inactive | inactive | inactive | – | inactive | inactive | – | inactive | inactive | inactive | inactive | inactive | – | inactive | inactive | 26.6 µM (active)
O=C(O)C(F)(F)C(F)(F)C(F)(F)C(F)(F)C(F)(F)C(F)(F)C(F)(F)C(F)(F)C(F)(F)C(F)(F)F | inactive | inactive | inactive | inactive | inactive | – | inactive | – | – | – | – | – | – | inactive | inactive | inactive | – | inactive
CC1C(=O)C[C@]2(C(C)C)C[C@H]12 (stereo partly drawn) | inactive | inactive | inactive | inactive | inactive | inactive | inactive | inactive | – | – | inactive | inactive | – | inactive | – | inactive | inactive | inactive
CCCCc1c(C)nc(NCC)nc1OS(=O)(=O)N(C)C | inactive | inactive | inactive | inactive | 30.6 µM (active) | – | inactive | – | – | inactive | inactive | inactive | – | inactive | inactive | – | inactive | 61.1 µM (active)
[O-][Cl+]O | inactive | inactive | inactive | inactive | inactive | – | inactive | inactive | – | inactive | – | – | – | inactive | inactive | inactive | inactive | inactive
COc1nn(C(=O)NS(=O)(=O)c2ccccc2OC(F)(F)F)c(=O)n1C | inactive | inactive | inactive | inactive | inactive | inactive | – | inactive | – | – | inactive | inactive | – | inactive | – | inactive | inactive | –
CNP(=O)(OC)Oc1ccc(C(C)(C)C)cc1Cl (stereo not drawn) | inactive | inactive | inactive | inactive | inactive | inactive | – | – | – | inactive | inactive | inactive | – | inactive | – | – | – | 27.3 µM (active)
CC(C)(CCl)C(=O)Cl | inactive | inactive | inactive | inactive | inactive | 12.2 µM (active) | inactive | inactive | – | – | inactive | inactive | – | inactive | inactive | inactive | inactive | 12.2 µM (active)
COC(=O)C(Br)CBr (stereo not drawn) | inactive | inactive | inactive | inactive | inactive | inactive | inactive | inactive | – | inactive | – | – | – | inactive | inactive | inactive | inactive | –
